The supplement of paper PMC10849652
Targets with a hit are over-represented here; the source holds about 7,900 in all. About 0.6% of all pairs of compound and target were hits. Values without a mark were called inactive.

compound: CS(=O)(=O)c1ccc(-c2cnc(N)c(C(=O)Nc3ccccc3)n2)cc1; assay: log2 fold change, soluble protein after heating vs DMSO (PISA); higher = thermal stabilisation; K562 cells, 10 uM, 30 min; active = over 0.2 and 3.5 SD of the protein, either way, in both replicates (recomputed)
Method in brief: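 Values are thermal stability changes relative to control samples and are taken from duplicates. They are stated as log2 fold changes. Before quantification by TMTpro 16plex LC-MS/MS with equalised channel sums, K562 cells at 2×10^6 cells/mL were treated with 10 μM compound for 30 min, heated in aliquots for 3 min across 48°C-58°C, pooled, extracted in PBS with 0.5% NP-40 at 4°C, and centrifuged at 21,000xg for 90 min to give the soluble supernatant.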

UniProt P49189, sequence (P49189 whole entry, looked up): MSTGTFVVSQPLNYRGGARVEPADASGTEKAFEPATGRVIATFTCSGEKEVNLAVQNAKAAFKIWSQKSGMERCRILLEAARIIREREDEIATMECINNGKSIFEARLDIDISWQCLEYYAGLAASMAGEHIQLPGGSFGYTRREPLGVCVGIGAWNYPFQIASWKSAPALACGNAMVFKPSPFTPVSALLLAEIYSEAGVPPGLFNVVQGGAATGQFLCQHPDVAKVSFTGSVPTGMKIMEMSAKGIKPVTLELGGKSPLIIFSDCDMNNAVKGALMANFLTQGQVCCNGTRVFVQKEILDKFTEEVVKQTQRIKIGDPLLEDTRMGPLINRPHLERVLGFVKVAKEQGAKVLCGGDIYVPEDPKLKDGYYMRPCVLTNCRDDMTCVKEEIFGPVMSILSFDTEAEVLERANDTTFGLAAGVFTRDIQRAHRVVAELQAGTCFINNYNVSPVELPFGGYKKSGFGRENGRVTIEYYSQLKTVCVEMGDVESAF
UniProt Q15059, sequence (Q15059 whole entry, looked up): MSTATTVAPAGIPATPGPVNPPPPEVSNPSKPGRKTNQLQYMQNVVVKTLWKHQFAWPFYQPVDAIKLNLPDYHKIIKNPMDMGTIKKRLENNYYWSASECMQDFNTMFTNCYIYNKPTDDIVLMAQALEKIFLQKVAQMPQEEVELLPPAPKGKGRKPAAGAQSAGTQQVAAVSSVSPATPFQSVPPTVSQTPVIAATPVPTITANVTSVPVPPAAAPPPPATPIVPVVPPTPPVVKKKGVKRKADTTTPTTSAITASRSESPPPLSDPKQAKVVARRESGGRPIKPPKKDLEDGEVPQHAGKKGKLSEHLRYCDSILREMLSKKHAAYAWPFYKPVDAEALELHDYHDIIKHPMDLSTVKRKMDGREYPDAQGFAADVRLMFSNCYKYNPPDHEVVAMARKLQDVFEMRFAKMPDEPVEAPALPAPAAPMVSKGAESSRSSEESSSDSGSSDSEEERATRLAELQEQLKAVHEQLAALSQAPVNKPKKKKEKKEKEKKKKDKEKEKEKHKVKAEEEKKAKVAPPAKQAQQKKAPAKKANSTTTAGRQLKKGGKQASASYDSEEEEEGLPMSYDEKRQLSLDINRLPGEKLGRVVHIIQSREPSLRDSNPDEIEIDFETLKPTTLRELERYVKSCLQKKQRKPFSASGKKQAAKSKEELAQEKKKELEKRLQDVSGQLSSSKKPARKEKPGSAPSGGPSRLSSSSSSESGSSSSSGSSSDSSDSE
UniProt Q13535, sequence (Q13535 whole entry, looked up): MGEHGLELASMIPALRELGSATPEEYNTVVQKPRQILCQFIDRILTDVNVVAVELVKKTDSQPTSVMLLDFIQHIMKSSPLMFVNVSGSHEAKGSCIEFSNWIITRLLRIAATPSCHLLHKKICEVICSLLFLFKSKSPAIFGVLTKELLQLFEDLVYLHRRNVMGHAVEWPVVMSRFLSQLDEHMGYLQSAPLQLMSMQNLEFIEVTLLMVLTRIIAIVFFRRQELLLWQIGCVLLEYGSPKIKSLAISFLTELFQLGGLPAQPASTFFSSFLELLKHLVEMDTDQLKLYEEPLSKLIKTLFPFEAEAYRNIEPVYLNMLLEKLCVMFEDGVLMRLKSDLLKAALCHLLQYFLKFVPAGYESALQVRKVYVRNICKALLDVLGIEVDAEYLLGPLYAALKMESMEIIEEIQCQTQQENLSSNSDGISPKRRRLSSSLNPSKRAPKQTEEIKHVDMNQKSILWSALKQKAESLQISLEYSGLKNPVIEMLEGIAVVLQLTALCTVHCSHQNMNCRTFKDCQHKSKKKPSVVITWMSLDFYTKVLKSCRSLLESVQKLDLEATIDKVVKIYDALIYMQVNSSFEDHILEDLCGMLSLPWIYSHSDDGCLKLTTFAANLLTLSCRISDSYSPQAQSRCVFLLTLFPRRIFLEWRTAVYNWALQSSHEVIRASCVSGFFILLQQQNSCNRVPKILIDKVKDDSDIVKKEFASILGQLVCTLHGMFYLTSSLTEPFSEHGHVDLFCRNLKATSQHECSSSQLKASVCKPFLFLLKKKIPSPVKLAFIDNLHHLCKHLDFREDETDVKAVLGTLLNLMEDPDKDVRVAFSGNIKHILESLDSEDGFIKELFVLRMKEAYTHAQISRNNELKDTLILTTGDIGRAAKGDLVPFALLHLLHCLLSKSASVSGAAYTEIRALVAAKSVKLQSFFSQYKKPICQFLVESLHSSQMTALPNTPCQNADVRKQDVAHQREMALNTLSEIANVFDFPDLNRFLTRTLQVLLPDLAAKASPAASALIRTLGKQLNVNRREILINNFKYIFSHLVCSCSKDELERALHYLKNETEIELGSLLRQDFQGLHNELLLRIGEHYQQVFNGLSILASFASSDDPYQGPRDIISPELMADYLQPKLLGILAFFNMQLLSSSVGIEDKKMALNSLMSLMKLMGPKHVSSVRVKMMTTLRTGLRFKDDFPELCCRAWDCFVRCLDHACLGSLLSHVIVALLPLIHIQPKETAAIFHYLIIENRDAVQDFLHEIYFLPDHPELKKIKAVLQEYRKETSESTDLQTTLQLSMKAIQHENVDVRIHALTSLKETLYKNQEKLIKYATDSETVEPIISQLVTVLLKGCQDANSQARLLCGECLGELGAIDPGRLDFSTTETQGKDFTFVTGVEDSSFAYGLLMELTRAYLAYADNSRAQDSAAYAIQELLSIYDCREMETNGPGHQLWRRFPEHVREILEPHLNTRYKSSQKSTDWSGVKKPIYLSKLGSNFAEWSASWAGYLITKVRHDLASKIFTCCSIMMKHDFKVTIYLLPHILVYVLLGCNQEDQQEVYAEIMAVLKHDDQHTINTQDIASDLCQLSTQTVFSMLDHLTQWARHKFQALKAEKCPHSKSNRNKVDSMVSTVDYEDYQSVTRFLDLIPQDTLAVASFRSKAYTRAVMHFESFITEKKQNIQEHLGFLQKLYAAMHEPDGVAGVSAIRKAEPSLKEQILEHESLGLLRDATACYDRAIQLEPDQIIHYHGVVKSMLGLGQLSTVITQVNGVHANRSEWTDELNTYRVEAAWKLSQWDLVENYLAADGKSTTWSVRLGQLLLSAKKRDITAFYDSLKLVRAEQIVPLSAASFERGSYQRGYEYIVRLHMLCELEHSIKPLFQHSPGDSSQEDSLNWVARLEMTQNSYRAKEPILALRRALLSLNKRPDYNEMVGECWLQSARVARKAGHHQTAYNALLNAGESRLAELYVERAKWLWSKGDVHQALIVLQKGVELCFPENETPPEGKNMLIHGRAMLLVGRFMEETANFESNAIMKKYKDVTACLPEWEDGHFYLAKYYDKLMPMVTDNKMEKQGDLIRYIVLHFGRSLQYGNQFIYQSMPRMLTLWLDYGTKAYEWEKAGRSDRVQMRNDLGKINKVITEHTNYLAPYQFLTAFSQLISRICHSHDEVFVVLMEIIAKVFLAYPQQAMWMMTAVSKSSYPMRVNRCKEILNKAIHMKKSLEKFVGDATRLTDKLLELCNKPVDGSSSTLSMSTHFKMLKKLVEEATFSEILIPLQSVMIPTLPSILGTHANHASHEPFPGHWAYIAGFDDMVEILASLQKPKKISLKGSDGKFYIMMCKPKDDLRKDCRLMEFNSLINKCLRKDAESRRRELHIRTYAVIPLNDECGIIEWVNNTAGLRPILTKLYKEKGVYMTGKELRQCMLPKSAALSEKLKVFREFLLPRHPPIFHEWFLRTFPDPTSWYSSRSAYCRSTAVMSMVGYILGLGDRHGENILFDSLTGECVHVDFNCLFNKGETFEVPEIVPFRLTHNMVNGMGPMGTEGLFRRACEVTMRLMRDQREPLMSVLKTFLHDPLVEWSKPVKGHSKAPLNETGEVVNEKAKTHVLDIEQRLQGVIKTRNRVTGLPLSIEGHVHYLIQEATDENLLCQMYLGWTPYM
UniProt Q562R1, sequence (Q562R1 whole entry, looked up): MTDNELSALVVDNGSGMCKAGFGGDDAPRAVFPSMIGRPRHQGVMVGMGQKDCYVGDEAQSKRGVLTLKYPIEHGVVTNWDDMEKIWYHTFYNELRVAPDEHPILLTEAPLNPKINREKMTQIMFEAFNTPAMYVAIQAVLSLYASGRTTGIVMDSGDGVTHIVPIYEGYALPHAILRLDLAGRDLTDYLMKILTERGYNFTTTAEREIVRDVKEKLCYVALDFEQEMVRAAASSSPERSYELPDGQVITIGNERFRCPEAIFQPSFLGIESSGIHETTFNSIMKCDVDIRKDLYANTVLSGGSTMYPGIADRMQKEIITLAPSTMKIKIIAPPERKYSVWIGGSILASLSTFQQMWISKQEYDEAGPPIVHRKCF
UniProt Q9BUT1, sequence (Q9BUT1 whole entry, looked up): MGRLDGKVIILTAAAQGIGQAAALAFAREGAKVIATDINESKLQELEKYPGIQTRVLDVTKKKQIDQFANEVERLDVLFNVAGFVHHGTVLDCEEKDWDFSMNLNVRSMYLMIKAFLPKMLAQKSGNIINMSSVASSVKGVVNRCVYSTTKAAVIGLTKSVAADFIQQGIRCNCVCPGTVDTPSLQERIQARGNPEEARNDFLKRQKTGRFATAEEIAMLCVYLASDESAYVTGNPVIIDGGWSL
UniProt Q8N5I2, sequence (Q8N5I2 whole entry, looked up): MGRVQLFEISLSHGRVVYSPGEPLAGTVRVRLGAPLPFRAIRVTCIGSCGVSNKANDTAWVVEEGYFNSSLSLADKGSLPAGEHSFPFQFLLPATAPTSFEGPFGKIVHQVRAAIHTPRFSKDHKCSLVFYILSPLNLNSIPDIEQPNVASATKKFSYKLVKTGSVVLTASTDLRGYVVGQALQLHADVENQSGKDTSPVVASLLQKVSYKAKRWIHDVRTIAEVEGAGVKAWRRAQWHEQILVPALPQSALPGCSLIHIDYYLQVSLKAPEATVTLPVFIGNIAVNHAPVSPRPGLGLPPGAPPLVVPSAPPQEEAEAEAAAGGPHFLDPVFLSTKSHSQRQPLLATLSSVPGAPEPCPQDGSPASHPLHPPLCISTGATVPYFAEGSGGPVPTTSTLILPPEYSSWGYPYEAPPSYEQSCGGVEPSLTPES
UniProt P55008, sequence (P55008 whole entry, looked up): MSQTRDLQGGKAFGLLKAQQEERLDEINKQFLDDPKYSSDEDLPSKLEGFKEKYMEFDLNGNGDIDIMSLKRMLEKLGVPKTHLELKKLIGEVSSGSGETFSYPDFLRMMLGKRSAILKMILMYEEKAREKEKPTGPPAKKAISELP

| Target | log2 fold change |
| --- | --- |
| BDH2 (UniProt Q9BUT1) | 0.035 |
| ACVR1 (UniProt Q04771) | 0.38 |
| ATXN7L3 isoform 2 (UniProt Q14CW9) | 0.001 |
| ALDH9A1 (UniProt P49189) | 0.084 |
| BAIAP2 isoform 4 (UniProt Q9UQB8) | -0.112 |
| ALDH2 isoform 2 (UniProt P05091) | 0.209 |
| BRD4 (UniProt O60885) | 0.081 |
| ATF1 (UniProt P18846) | -0.004 |
| AIF1 (UniProt P55008) | 0.008 |
| AKNA (UniProt Q7Z591) | -0.015 |
| ARHGAP4 isoform 2 (UniProt P98171) | 0.023 |
| AUNIP isoform 2 (UniProt Q9H7T9) | 0.117 |
| ARRDC1 (UniProt Q8N5I2) | 0.015 |
| AZI2 (UniProt Q9H6S1) | 0.074 |
| BRD3 (UniProt Q15059) | 0.117 |
| ATR (UniProt Q13535) | 0.063 |
| AURKA (UniProt O14965) | 0.198 |
| ACSL6 isoform 1 (UniProt Q9UKU0) | -0.055 |
| ASS1 (UniProt P00966) | 0.033 |
| ADD2 isoform 9 (UniProt P35612) | -0.067 |
| BTBD6 (UniProt Q96KE9) | 0.117 |
| ACTBL2 (UniProt Q562R1) | -0.022 |
